Active and inactive are the calls of the source. Unless noted, no rule for the calls is given here.
Assays:
[1] = HepG2 liver cancer cell viability effects, profiling panel, resazurin fluorescence, 24 h, PK04 Diversity Set (AID 1172); settings: higher = more signal; also: test concentration not given here
[2] = basal S. cerevisiae growth modulation, no modifier, primary screen, OD600, strain BY4716, 24 h, basal condition (AID 1173); settings: OD600, 24 h, higher = more signal, called active from +8 up or from −8 down
[3] = MM1S myeloma cell viability, profiling panel, resazurin fluorescence, basal, 24 h, PK04 Diversity Set (AID 1174); settings: higher = more signal, called active from +8 up or from −8 down;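 also: MM1S multiple myeloma cell line; test concentration not given here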
[4] = target: Dihydroorotate dehydrogenase (quinone), mitochondrial (Plasmodium falciparum (isolate 3D7)) (UniProt Q08210); experiment: PfDHODH enzyme inhibitors, primary screen, biochemical, C-terminal His tag, absorbance 600 nm (AID 1175); settings: DCIP absorbance 600 nm, higher = more signal, called active from +8 up or from −8 down;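 also: recombinant parasite enzyme with a five histidine tag at its C terminus; test concentration not given here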
Dihydroorotate dehydrogenase (quinone), mitochondrial (Plasmodium falciparum (isolate 3D7)), sequence (Q08210 whole entry, looked up): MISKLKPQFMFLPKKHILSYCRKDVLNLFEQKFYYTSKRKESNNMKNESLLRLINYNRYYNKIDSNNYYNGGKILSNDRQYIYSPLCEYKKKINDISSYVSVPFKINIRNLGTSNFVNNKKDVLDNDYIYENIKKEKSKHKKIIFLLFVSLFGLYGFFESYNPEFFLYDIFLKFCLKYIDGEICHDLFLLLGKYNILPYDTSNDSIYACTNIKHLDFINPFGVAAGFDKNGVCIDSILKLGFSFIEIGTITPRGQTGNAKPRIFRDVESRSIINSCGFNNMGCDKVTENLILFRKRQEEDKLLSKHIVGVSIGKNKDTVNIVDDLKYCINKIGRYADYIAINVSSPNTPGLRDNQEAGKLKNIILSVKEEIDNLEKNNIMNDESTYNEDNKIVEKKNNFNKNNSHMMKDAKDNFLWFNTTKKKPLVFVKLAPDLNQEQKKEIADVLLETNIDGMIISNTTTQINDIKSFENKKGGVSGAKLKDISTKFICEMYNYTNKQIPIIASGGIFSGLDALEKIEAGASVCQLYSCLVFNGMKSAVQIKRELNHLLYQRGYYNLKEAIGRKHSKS

[5] = P. aeruginosa biofilm formation inhibitors, primary screen, strain PAO1, LB-PBS medium, absorbance 600 nm (AID 1176); also: test concentration not given here; settings: P. aeruginosa PAO1 growth/biofilm, A600, 12 h; higher = more signal
[6] = S. cerevisiae RM11-1a growth modifiers, primary screen, strain RM11-1a, OD600, basal, 24 h (AID 1177); settings: OD600, 24 h, higher = more signal, called active from +8 up or from −8 down;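 also: cultures grown under basal conditions with no added stressor; test concentration not given here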
[7] = E. coli acrAB mutant growth effects, primary screen, E. coli filamentation inducers, strain DRC39, OD650, 24 h (AID 1178); settings: higher = more signal, called active from +8 up or from −8 down;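 also: growth measured as culture turbidity by optical density at 650 nm; test concentration not given here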
[8] = E. coli acrAB mutant growth effects, primary screen, E. coli filamentation inducers, strain DRC39, OD650, 48 h (AID 1179);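 also: screen aims at cell division blockers that make cells filament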; settings: E. coli DRC39 delta-acrAB growth, higher = more signal, called active from +8 up or from −8 down
[9] = RPMI8226 myeloma cell viability, profiling panel, resazurin fluorescence, basal, 24 h, PK04 Diversity Set (AID 1180); settings: higher = more signal;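 also: RPMI8826 multiple myeloma cell line at 5000 cells per well; test concentration not given here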
[10] = target: E3 ubiquitin-protein ligase XIAP (Homo sapiens) (UniProt P98170); experiment: XIAP binders, primary screen, biophysical, small-molecule microarray, fluorescence 635 nm (AID 1181); settings: small-molecule microarray binding, higher = more signal;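 also: score merges 667 nm emission and signal to noise over triplicate slides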
E3 ubiquitin-protein ligase XIAP (Homo sapiens), sequence (P98170 whole entry, looked up): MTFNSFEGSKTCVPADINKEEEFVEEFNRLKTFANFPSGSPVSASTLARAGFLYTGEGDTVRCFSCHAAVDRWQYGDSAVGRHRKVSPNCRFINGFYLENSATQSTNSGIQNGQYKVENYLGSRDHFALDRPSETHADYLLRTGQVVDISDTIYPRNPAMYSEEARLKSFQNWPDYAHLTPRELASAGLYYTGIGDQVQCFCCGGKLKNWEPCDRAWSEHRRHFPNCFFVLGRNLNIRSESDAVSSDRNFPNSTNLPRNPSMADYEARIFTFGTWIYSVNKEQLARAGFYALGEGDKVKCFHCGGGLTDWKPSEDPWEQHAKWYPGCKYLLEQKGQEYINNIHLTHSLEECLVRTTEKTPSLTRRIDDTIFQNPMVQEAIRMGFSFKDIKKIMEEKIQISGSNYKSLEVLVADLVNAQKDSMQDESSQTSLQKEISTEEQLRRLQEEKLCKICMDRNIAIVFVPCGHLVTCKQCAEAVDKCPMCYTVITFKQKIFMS

| SMILES | z-score [1] | z-score [2] | z-score [3] | composite z-score [4] | z-score [5] | z-score [6] | z-score [7] | z-score [8] | z-score [9] | composite z-score [10] |
| --- | --- | --- | --- | --- | --- | --- | --- | --- | --- | --- |
| C=CC(=C)C1=CCO[C@@H]1[C@H]1CCCN1S(=O)(=O)c1ccccc1[N+](=O)[O-] | 1.09 | -0.793 (inactive) | -0.22 (inactive) | -0.426 (inactive) | -0.578 (inactive) | 0.223 (inactive) | 0.858 (inactive) | 0.714 (inactive) | 0.187 | -0.119 |
| O=C1OCCC=C[C@H]2OC34C=CCN(Cc5ccccc5)C(=O)[C@H]3N(CCCO)C(=O)[C@@H]4C12 (stereo not given in full) | 0.35 | -0.625 (inactive) | 1.33 (inactive) | -1.01 (inactive) | 0.152 (inactive) | -0.0921 (inactive) | -0.638 (inactive) | 0.129 (inactive) | 0.165 | -0.0116 |
| COc1ccc(CCNC(=O)[C@@H]2c3ccccc3C(=O)N(Cc3ccc(OC(F)(F)F)cc3)[C@H]2c2ccc(CO)cc2)cc1 | 0.697 | -0.484 (inactive) | -0.0601 (inactive) | 0.274 (inactive) | 1.52 (inactive) | -0.419 (inactive) | -0.344 (inactive) | -1.06 (inactive) | 0.53 | -0.228 |
| CCCN1C(=O)[C@]2(COC(c3ccc(OCCCO)cc3)=N2)Cc2ccccc21 | 0.0036 | -1.69 (inactive) | -0.543 (inactive) | -0.238 (inactive) | -0.152 (inactive) | 0.235 (inactive) | -0.011 (inactive) | -0.0774 (inactive) | -0.454 | -0.195 |
| CO[C@H]1O[C@H](CO)[C@@H](OC(=O)Nc2ccc(Oc3ccccc3)cc2)[C@H](OC(=O)Nc2ccccc2)[C@H]1OC(=O)Nc1ccccc1 | -2.18 | -0.494 (inactive) | -2.36 (inactive) | -0.996 (inactive) | 1.97 (inactive) | 2.67 (inactive) | 1.57 (inactive) | 0.561 (inactive) | -2.48 | 0.0668 |
| CC(C)(C)OC(=O)CC[C@@]1(C(=O)O)N=C(c2ccc(OCCCO)cc2)O[C@@H]1c1ccccc1N=[N+]=[N-] | 0.166 | 0.523 (inactive) | -0.789 (inactive) | 0.0016 (inactive) | 0.659 (inactive) | 0.0589 (inactive) | 0.428 (inactive) | 0.367 (inactive) | -0.105 | -0.187 |
| COC(=O)[C@@]1(Cc2ccccc2)[C@H]2c3cc(C(=O)N4CCCC4)n(C)c3C[C@H]2CN1C(=O)c1ccccc1 | -0.533 | 0.211 (inactive) | -1.48 (inactive) | 0.381 (inactive) | 0.976 (inactive) | 0.513 (inactive) | -0.396 (inactive) | -0.0676 (inactive) | -0.705 | 0.391 |
| C=CCC(OC(C)=O)[C@@H]1[C@@H](N(Cc2cc3ccccc3o2)C(=O)c2ccc(C)cc2)c2cc(OCCCO)ccc2N1C(=O)c1ccc2ccccc2c1 (stereo not given in full) | 0.792 | -0.195 (inactive) | 0.951 (inactive) | -0.375 (inactive) | -0.583 (inactive) | 0.0749 (inactive) | 0.786 (inactive) | 1.02 (inactive) | 1.72 | 0.0015 |
| NC(=O)NCC#Cc1ccc2c(c1)[C@]1(C(=O)N2)[C@H](C(=O)N2CCCCCCC2)[C@H]2C(=O)O[C@H](c3ccccc3)[C@H](c3ccccc3)N2[C@@H]1c1ccc(OCCO)cc1 | -0.3 | 1.84 (inactive) | -0.36 (inactive) | 0.835 (inactive) | 2.1 (inactive) | 2.12 (inactive) | 0.049 (inactive) | -0.318 (inactive) | -0.831 | 0.0368 |
| CC(C)C(=C=CC[C@H](O)c1ccccc1OCCO)C[C@H](O)c1ccccn1 | 0.644 | -0.669 (inactive) | 0.34 (inactive) | -3.95 (inactive) | 0.4 (inactive) | 0.398 (inactive) | 0.762 (inactive) | 0.577 (inactive) | 0.285 | -0.226 |
| CN1C(=O)C2C(C1=O)C1C=C(CCCO)C2C(c2cccs2)N1C (stereo not given) | -0.341 | -0.37 (inactive) | -0.739 (inactive) | -1.36 (inactive) | -0.146 (inactive) | 0.185 (inactive) | 0.469 (inactive) | 0.742 (inactive) | -0.626 | -0.412 |
| Cc1ccc(S[C@]2(C(=O)NCC(C)C)CC(=O)N(Cc3ccccc3)[C@@H]2c2ccc(CO)cc2I)cc1 | -0.629 | -1.51 (inactive) | -1.73 (inactive) | 0.47 (inactive) | 0.282 (inactive) | 0.341 (inactive) | -0.0655 (inactive) | -0.553 (inactive) | -1.89 | 0.0583 |
| O=C1O[C@@H](c2ccccc2)[C@@H](c2ccccc2)N2[C@@H](c3ccc(O)cc3)[C@]3(C(=O)Nc4ccc(C#CC5=CCCCC5)cc43)[C@@H](C(=O)O)[C@H]12 | 1.46 | -4.6 (inactive) | 1.23 (inactive) | -2.56 (inactive) | 2.85 (inactive) | -2.61 (inactive) | 0.661 (inactive) | 1.32 (inactive) | 1.02 | 0.332 |
| COc1ccc([Si](C)(C)[C@@H]2[C@@H](CC(=O)N(CCO)Cc3ccccc3)O[C@]3(C(=O)N(C)c4ccccc43)[C@H]2C)cc1 | -1.36 | -0.599 (inactive) | -1.64 (inactive) | -0.688 (inactive) | 0.708 (inactive) | 0.975 (inactive) | -0.284 (inactive) | -0.896 (inactive) | -1.49 | -0.0853 |
| CN(C)CCCCCCNC(=O)[C@H]1C[C@H]2C(=O)N[C@@H](CCCCN)C(=O)N2[C@H]1c1ccc(O)cc1 | -0.807 | 0.293 (inactive) | -0.249 (inactive) | 1.31 (inactive) | 0.808 (inactive) | 0.0384 (inactive) | -0.108 (inactive) | 0.267 (inactive) | 0.263 | 2.64 |
| CC(C)NC(=O)[C@@]1(Cc2ccccc2I)c2ccccc2C(=O)N(Cc2ccccc2)[C@H]1c1ccc(CO)cc1 | 0.255 | -0.659 (inactive) | -0.329 (inactive) | 0.799 (inactive) | 0.972 (inactive) | -0.0378 (inactive) | -0.24 (inactive) | -0.324 (inactive) | -0.211 | -0.0023 |
| CCOC(=O)C1=CC[C@@H](c2ccccc2Cl)N(S(=O)(=O)c2ccc(C)cc2)C1 | -0.358 | -1.65 (inactive) | 0.0161 (inactive) | -0.978 (inactive) | -0.308 (inactive) | -0.24 (inactive) | -0.203 (inactive) | 1.03 (inactive) | -1.37 | -0.0115 |
| COC(=O)c1ccc(C(O)C2C=CC3C(=O)N(C)C(=O)C3N2NC(=O)OC(C)(C)C)o1 (stereo not given) | -0.784 | 0.483 (inactive) | -0.29 (inactive) | -0.0658 (inactive) | 0.599 (inactive) | 0.402 (inactive) | -0.685 (inactive) | -0.757 (inactive) | -0.212 | 1.42 |
| CC(C)NC(=O)[C@@H]1c2ccccc2C(=O)N(Cc2ccccc2)[C@H]1c1ccc(CO)cc1 | -0.043 | 0.349 (inactive) | -0.889 (inactive) | 0.0505 (inactive) | 0.292 (inactive) | -0.714 (inactive) | 0.0003 (inactive) | -0.176 (inactive) | -0.239 | -0.0473 |
| CCOC(=O)C[C@H]1[C@H](OC(=O)c2ccc(-c3ccccc3)cc2)[C@@H](NC(=O)Cc2ccc(OC)cc2)c2cc(OCCCO)ccc2N1C(=O)c1ccc2ccccc2n1 | -0.458 | -0.533 (inactive) | -0.607 (inactive) | -0.236 (inactive) | 0.055 (inactive) | -0.586 (inactive) | -0.536 (inactive) | -0.485 (inactive) | -0.893 | 0.091 |
| CCCNC(=O)[C@@H]1c2ccccc2C(=O)N(Cc2ccccc2)[C@H]1c1ccc(CO)cc1 | -0.898 | 0.215 (inactive) | 0.0254 (inactive) | 0.939 (inactive) | 1.27 (inactive) | 0.797 (inactive) | -0.229 (inactive) | -0.969 (inactive) | 0.477 | -0.276 |
| COCCOC(=O)N1C(=O)[C@@]2(c3cc(C#CC4=CCCCC4)ccc31)[C@H](C(=O)N1CCc3cc(OC)c(OC)cc3C1)[C@H]1C(=O)O[C@H](c3ccccc3)[C@H](c3ccccc3)N1[C@@H]2c1ccccc1OCCO | -0.437 | 1.11 (inactive) | 0.224 (inactive) | -0.0424 (inactive) | 2.41 (inactive) | 1.78 (inactive) | -0.649 (inactive) | 0.418 (inactive) | -0.135 | 0.0039 |
| CCOC(=O)C[C@H]1[C@H](OC(=O)c2ccccc2-c2ccccc2)[C@@H](NC(=O)Cc2ccc(OC)cc2)c2cc(OCCCO)ccc2N1C(=O)c1ccccc1 | -0.532 | 0.728 (inactive) | -0.275 (inactive) | 0.542 (inactive) | -0.0461 (inactive) | 0.799 (inactive) | -0.672 (inactive) | -0.79 (inactive) | -0.155 | 0.123 |
| COCCOC(=O)N1C(=O)[C@@]2(c3cc(C#CCNC(N)=O)ccc31)[C@H](c1ccc(O)cc1)N1[C@H](c3ccccc3)[C@H](c3ccccc3)OC(=O)[C@H]1[C@@H]2C(=O)Nc1nc2ccccc2s1 | 1.51 | -2.16 (inactive) | 1.38 (inactive) | -1.96 (inactive) | 3.22 (inactive) | -2.47 (inactive) | 2.74 (inactive) | 2.74 (inactive) | 0.803 | -0.115 |
| CC(=O)C1=CCC(c2ccccc2)N(S(=O)(=O)c2ccc(C)cc2)C1 (stereo not given) | -0.0399 | 0.832 (inactive) | -0.551 (inactive) | 0.746 (inactive) | 0.533 (inactive) | 0.227 (inactive) | 0.422 (inactive) | 0.0116 (inactive) | -0.809 | -0.0773 |

From PubChem BioAssay
